Source: PubChem BioAssay
Only some compounds are listed: those with a hit (about 3.5% of all), similar ones and a draw of the others.
TEAD-YAP inh: TEAD-YAP interaction inhibition, primary screen, TEAD-YAP interaction inhibitor project, luminescence, HEK-TIYL cells; TEAD-Gal4/YAP UAS-luciferase luminescence; inhibition, % at 9.12 µM; actives 1.4% (n = 640,000); in the data active = inhibition above about 32%;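 note: 0% = median of test compound wells and 100% = reference inhibitor wells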
FBW7 activator: FBW7 E3 ligase activators, primary screen, biochemical, AlphaScreen, human; F-box/WD repeat-containing protein 7 (Homo sapiens), Q969H0; AlphaScreen FBW7–phospho-cyclin E peptide binding, activator screen; normalized activity (activation), % at 26.1 µM; actives 0.13% (n = 650,000); in the data active = normalized activity above about 1.9%;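 note: purified mutant Fbw7 with reduced substrate affinity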
Target sequence (Q969H0 whole entry, looked up): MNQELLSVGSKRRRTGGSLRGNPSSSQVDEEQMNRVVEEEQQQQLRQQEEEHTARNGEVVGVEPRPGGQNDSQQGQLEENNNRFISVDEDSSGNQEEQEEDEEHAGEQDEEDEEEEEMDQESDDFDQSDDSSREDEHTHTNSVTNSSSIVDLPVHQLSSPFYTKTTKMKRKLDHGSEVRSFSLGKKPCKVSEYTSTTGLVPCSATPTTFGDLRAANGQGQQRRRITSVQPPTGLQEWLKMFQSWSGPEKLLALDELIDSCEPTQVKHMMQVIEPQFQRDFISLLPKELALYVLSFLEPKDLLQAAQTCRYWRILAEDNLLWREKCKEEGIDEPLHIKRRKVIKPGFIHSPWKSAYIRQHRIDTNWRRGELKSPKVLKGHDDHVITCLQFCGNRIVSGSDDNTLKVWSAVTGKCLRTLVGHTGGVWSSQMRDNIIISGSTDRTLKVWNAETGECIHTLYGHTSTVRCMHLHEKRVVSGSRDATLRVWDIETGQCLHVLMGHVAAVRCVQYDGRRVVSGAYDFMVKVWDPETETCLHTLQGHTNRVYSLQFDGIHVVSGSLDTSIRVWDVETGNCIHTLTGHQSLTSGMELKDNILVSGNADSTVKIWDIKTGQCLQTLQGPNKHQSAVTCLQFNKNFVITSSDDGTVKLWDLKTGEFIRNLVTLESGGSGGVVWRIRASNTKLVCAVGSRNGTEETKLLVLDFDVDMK
GPR151 activ: activators of human GPR151, primary screen, cell-based, PathHunter beta-arrestin, luminescence | G-protein coupled receptor 151 (Homo sapiens), Q8TDV0 | PathHunter beta-arrestin GPR151 cells | activation, % at 11.2 µM | actives 1% (n = 650,000); in the data active = activation above about 4.9%;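 note: 0% = median of compound wells and 100% = cells with positive control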
MITF primary: MITF inhibitors, primary screen, biochemical, AlphaScreen, human | AID 1259374, 2018 | actives 0.91% (n = 650,000) | AlphaScreen MITF homodimerization, bead proximity signal | inhibition, % at 2.6 µM | Microphthalmia-associated transcription factor (Homo sapiens), O75030; in the data active = inhibition above about 50%;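 note: 0% = vehicle wells with protein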
MITF inh conf: MITF inhibitors, retest of hits, confirmation, biochemical, AlphaScreen, triplicate; shares compounds with MITF primary; AlphaScreen MITF homodimerization, biotin/His-MITF beads; inhibition, % at 2.6 µM; actives 16% (n = 4,700); AID 1259372, 2018;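 active = inhibition above a cutoff derived from the DMSO control wells, cut at about 28% in these data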;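 note: 0% = MITF dimer wells with DMSO only; inhibitors lower the bead chemiluminescence by keeping MITF from dimerizing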
AS interf DR: AlphaScreen optical interference compounds, dose response, counter-screen, biochemical, HTS. IC50, µM. AlphaScreen optical interference counterscreen, cell-free. shares compounds with MITF primary. actives 6% (n = 480); call rule not given here
AlphaScreen intf2: AlphaScreen optical interference compounds, counter-screen for MITF inhibitor project, biochemical, triplicate. shares compounds with MITF primary. inhibition, % at 2.6 µM. actives 7.6% (n = 4,700). AID 1259376, 2018. LysRS AlphaScreen counterscreen, signal interference;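 active = inhibition above a cutoff derived from the DMSO control wells, cut at about 30% in these data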
* marks the source's active call; other numbers are inactive results; / = no result given.

SMILES | TEAD-YAP inh | FBW7 activator | GPR151 activ | MITF primary | MITF inh conf | AlphaScreen intf2 | others
COc1ccccc1CN1CCN(C2CCCC2)C(CCO)C1 (configuration not stated) | -3 | 0 | 0 | -6 | / | /
Cc1ccc(N=C2NC(=O)CC(C(=O)Nc3ccc(Cl)cc3)S2)cc1C (configuration not stated) | 6 | 0 | 1 | 78* | 9 | 6
CCOc1cc(CN2CCN(C3CCCCCC3)CC2)ccc1OC | -5 | 0 | 0 | 55* | -1 | 8
Clc1c(OCCCN2CCNCC2)ccc2ccccc12 | -22 | 0 | 1 | 51* | -13 | -7
CN1CCN(CCS(=O)(=O)OCC(F)(F)C(F)F)CC1 | 0 | 0 | 2 | 77* | 11 | -3
Cc1c(Cc2ccc3c(c2)OCO3)sc(NC(=O)c2ccc([N+](=O)[O-])o2)c1C#N | 4 | 0 | 2 | -3 | / | /
Cc1nn(C(=O)C2CCCN2S(=O)(=O)c2ccc(Cl)cc2)c(C)c1Sc1ccc([N+](=O)[O-])cc1 (configuration not stated) | 0 | 0 | -1 | 67* | 12 | 17
CCCN1CCC(N2CCN(S(=O)(=O)c3ccccc3[N+](=O)[O-])CC2)CC1 | 3 | 0 | -2 | 84* | 12 | 12
CCOC(=O)c1cc(N2C(=O)C3C4C=CC(C4)C3C2=O)ccc1Cl (configuration not stated) | -7 | 0 | 4 | 59* | 55* | 9 | AS interf DR=>6.5
Nc1ccc(S(=O)(=O)N2CCOC3CCCCC32)cc1 (configuration not stated) | -2 | 0 | 2 | 76* | 11 | 14
CC1=C(C(=O)OCCc2ccccc2)C(c2cccc(Cl)c2)NC(=O)N1 (configuration not stated) | 6 | 0 | 1 | -3 | / | /
CC1CCCN(C(=O)C2CCN(Cc3cccc(Cl)c3)CC2)C1 (configuration not stated) | 7 | 1 | 2 | 57* | -1 | -5
COc1ccc(C(CC(=O)N2CCCC2)NS(=O)(=O)c2ccc(F)cc2)cc1 (configuration not stated) | -1 | 0 | 0 | -1 | / | /
Cc1ccc2c(c1)-c1c(cnn1CC(=O)Nc1ccccc1C)CO2 | 6 | 0 | -1 | 0 | / | /
COc1ccc(Br)cc1CN1CCN(C(=O)c2cccs2)CC1 | 1 | 0 | 0 | 64* | -8 | -6
COc1cc(OC)c(OC)cc1CN1CCN(C(=O)c2cccnc2)CC1 | -12 | 0 | -1 | 68* | 4 | 4
Cc1ccc(CN2CCNC(=O)C2CC(=O)N(C)CCc2cnn(C)c2)cc1 (configuration not stated) | 1 | 0 | 0 | 9 | / | /
COc1ccc(Oc2nc3c(C)cccn3c(=O)c2/C=C(\C#N)C(=O)N2CCCCC2)cc1 | 4 | 0 | 1 | 6 | / | /
COC(=O)c1cccc(CN2C(=O)C(F)(F)Oc3ccc(C(=O)OC)cc32)c1 | -5 | 0 | -1 | -7 | / | /
Cn1cccc1CN1CCN(C(=O)c2ccccc2F)CC1 | 8 | 0 | 0 | 54* | 11 | 17
O=S(=O)(Nc1ccccn1)c1ccc(N=Cc2ccc3c(c2)OCO3)cc1 | 5 | 0 | 1 | 74* | 8 | 13
Cc1nnc(C)n1/N=C\c1cccc2ccccc12 | 2 | 0 | 1 | 66* | -13 | -4
Cc1cccc(N=c2c([N+](=O)[O-])nn(-c3ccc(Cl)cc3)n2O)c1 | 10 | 0 | -1 | 78* | 9 | 10
CN(Cc1ccccc1)C(=O)COc1ccc2ccccc2c1 | -45 | 1 | 0 | 20 | / | /
OC(COCc1cccs1)CN1CCN(c2ncccn2)CC1 (configuration not stated) | -1 | 0 | 1 | -3 | / | /
SMILES | TEAD-YAP inh | FBW7 activator | GPR151 activ | MITF primary | MITF inh conf | AlphaScreen intf2 | others
CCOC(=O)C(NC(=O)c1ccc(F)cc1)(Nc1sc2c(c1C(N)=O)CCCC2)C(F)(F)F (configuration not stated) | 2 | 0 | 1 | 6 | / | /
O=[N+]([O-])c1ccc(CN2CCN(c3ccccc3F)CC2)s1 | -7 | 0 | 1 | 53* | 6 | 10
CN1CCC(N(C)Cc2cccc(F)c2)CC1 | -4 | 0 | 0 | 59* | -1 | 3
COc1cc(OC)c(OC)cc1/C=C1\N=C(c2ccc(Cl)cc2Cl)OC1=O | 5 | 0 | 0 | 13 | / | /
COc1cc(CN2CCN(Cc3cccc4ccccc34)CC2)cc(OC)c1 | 9 | 0 | -1 | 74* | -11 | 4
C=CCNC(=O)N1CCc2nc(-c3ccc(OC)cc3C)c3c(c2C1)CO[C@@H](c1ccccc1)C3 | / | 0 | 1 | 2 | / | /
COc1ccc(Nc2cc(C)nc3nc(C)nn23)c(OC)c1 | 8 | 0 | -1 | 13 | / | /
CC(C)(C)C(=O)COC(=O)[C@@H]1CC(O)CN1S(=O)(=O)c1ccc(F)cc1 (some centres not stated) | 13 | 0 | 2 | 60* | 0 | -2
CCCCNC(=O)C(C(=O)c1ccc(F)cc1)n1ccccc1=O (configuration not stated) | -1 | 0 | 1 | 18 | / | /
Cc1ccc(OCCn2c(=O)c3cc4c(=O)n(CCOc5ccc(C)c(C)c5)c(=O)c4cc3c2=O)cc1C | 12 | 0 | 0 | -1 | / | /
CCOc1cccc(OCCCN2CCN(CC)CC2)c1 | -2 | 0 | -2 | 74* | 18 | 16
COc1cc(CN2CCNC(=O)C2CC(=O)NCCCn2cccn2)cc(OC)c1 (configuration not stated) | 0 | 0 | 2 | 12 | / | /
O=[N+]([O-])c1cccc(C2(O)C[N+]3=C(CCCCC3)N2c2ccccc2)c1 (configuration not stated) | 0 | 0 | 0 | 1 | / | /
Cc1cc(=O)n(C)c(=O)n1CCCCNCCO | 4 | 0 | 0 | 72* | -5 | -4
Clc1ccc2c(c1)CC(c1nc(Nc3cncnc3)c3ccccc3n1)CO2 (configuration not stated) | 2 | 0 | 0 | 51* | 55* | 3 | AS interf DR=>6.5
COc1ccc2nc3c(cc(C#N)c4nc5cc(OC)c(OC)cc5c(=O)n43)cc2c1 | 3 | 0 | 0 | 14 | / | /
COc1ccc(N2CC(NC(=O)C3CCCC3)CC2=O)cc1 (configuration not stated) | 4 | 0 | -1 | 12 | / | /
Cc1cc(C)n2c(nc3ccccc32)c1C(N)=O | 5 | 1 | 0 | -4 | / | /
O=C(Nc1ccccn1)C1(c2cccs2)CCOCC1 | 6 | 0 | 1 | 14 | / | /
C=CCc1cccc(OC)c1OCCCN1CCN(C)CC1 | 6 | 0 | -1 | 78* | -9 | 1
CCCCOCC(O)Cn1c(Cc2ccccc2)nc2ccccc21 (configuration not stated) | -6 | 0 | 1 | 58* | 6 | 16
COc1ccc(Cl)cc1NC(=O)Cn1cnc2c(cnn2-c2ccc(C)c(C)c2)c1=O | 10 | 0 | -1 | 0 | / | /
NC(=O)c1ccc(NC(=O)Cn2cc(S(=O)(=O)Cc3ccccc3)c3ccccc32)cc1 | -4 | 0 | 0 | 7 | / | /
